Results: PubChem BioAssay (Tox21)
Inconclusive results are not listed. The source made the active and inactive calls. Unless noted, calls follow the shape of the dose curve; as a rule, active = well fitted curve in the direction sought with a large enough effect in the repeat runs; inconclusive = weak or mixed curves; inactive = no such curve, though single readings can be large; an effect the other way counts as inactive or inconclusive.

Assays:
[1] = qHTS assay to identify small molecule antagonists of the androgen receptor (AR) signaling pathway using the MDA cell line in the presence of 0.5 nM R1881 - cell viability counter screen (AID 1259242); also: nearly all actives have a fitted effect of over 45% in size
Outline: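 Fluorescence from CellTiter-Fluor, which reports protease activity of live cells, was read 30 min after reagent addition to MDA-kb2 cells that had been incubated 16 hr with compound and 0.5 nM R1881.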

[2] = qHTS assay to identify small molecule HDAC inhibitors (AID 1259364); also: top concentration of the series differs between compounds; nearly all actives have a fitted effect of over 45% in size
Outline: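 Endogenous HDAC class I/II activity was measured in wild-type HCT-116 cells by HDAC-Glo luminescence after 2 h compound treatment.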

[3] = qHTS assay to identify small molecule HDAC inhibitors - cell viability counter screen (AID 1259365); also: series mostly up to about 92 µM; nearly all actives have a fitted effect of over 50% in size
Outline: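 HCT-116 wild-type, overnight attachment; 2hr drug exposure, 37C; CellTiter-Glo luminescent ATP readout after 30min RT.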

[4] = qHTS assay to identify small molecule agonists of the sonic hedgehog signaling (Shh) pathway - cell viability counter screen (AID 1259366); also: nearly all actives have a fitted effect of over 50% in size
Outline: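 Compounds in DMSO were pin-transferred onto 3T3 Gli1-Luc cells that had settled 4hr; plates then stood 24hr at 37C and 5% CO2. One hour before the end, CellTiter-Fluor was added and fluorescence recorded.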

[5] = qHTS assay to identify small molecule antagonists of the sonic hedgehog signaling (Shh) pathway - cell viability counter screen (AID 1259367); also: nearly all actives have a fitted effect of over 55% in size
Outline: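 Cells: 3T3 Gli1-Luc, 2,000/well, 4 hr pre-incubation. Compounds in DMSO, then conditioned medium. Incubation 24 hr, 37C, 5% CO2. CellTiter-Fluor at 23 hr, 1 hr, fluorescence.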

[6] = qHTS assay to identify small molecule agonists of the sonic hedgehog signaling (Shh) pathway (AID 1259368; calls by dose curve;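 also: NIH/3T3-derived 3T3Gli1-Luc cells carrying a stable Gli1-driven firefly luciferase reporter; series mostly up to about 92 µM; nearly all actives have a fitted effect of over 15% in size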)
Outline: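 Luminescent signal was taken as a measure of Gli1-controlled luciferase expression in stably transfected NIH/3T3-derived cells that had been treated for 24 hr with compounds delivered in DMSO.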

[7] = qHTS assay to identify small molecule antagonists of the sonic hedgehog signaling (Shh) pathway (AID 1259369; calls by dose curve; also: nearly all actives have a fitted effect of over 45% in size)
Outline: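 Screening used 3T3Gli1-Luc cells at 2,000 per well, compounds delivered in DMSO, and conditioned medium as agonist stimulus; plates incubated 24hr at 37 C and 5% CO2 before a 30min luciferase step.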

[8] = target: Estrogen receptor beta (Homo sapiens) (UniProt Q92731); assay: qHTS assay to identify small molecule agonists of the estrogen receptor beta (ER-beta) signaling pathway (AID 1259377; active = well fitted activation curve with a large enough effect in the signal ratio in the repeat runs, not every such curve was filed as active; the % refers to the signal ratio)
Estrogen receptor beta (Homo sapiens), sequence (Q92731 whole entry, looked up): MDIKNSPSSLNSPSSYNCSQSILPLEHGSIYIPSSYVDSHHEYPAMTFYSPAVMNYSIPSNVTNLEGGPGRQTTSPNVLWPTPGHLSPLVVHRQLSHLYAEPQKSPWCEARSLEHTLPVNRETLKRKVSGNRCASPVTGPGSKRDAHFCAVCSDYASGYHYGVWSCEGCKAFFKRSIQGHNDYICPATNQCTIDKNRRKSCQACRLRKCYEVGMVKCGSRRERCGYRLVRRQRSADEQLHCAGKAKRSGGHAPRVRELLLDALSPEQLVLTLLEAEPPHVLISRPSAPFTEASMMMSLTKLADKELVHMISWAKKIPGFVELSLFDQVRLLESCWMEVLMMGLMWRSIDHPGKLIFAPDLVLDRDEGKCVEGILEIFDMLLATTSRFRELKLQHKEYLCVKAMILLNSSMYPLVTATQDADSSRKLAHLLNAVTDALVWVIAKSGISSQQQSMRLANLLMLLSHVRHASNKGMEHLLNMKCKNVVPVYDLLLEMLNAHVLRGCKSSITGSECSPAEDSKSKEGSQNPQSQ
Outline: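 qHTS in ER-beta-UAS-bla HEK293T cells: 6 hr settling, then 16 hr compound at 37C, then LiveBLAzer substrate 2 h at RT before fluorescence reading.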

[9] = target: Estrogen receptor beta (Homo sapiens) (UniProt Q92731); assay: qHTS assay to identify small molecule antagonists of the estrogen receptor beta (ER-beta) signaling pathway (AID 1259378; active = well fitted inhibition curve with a large enough effect in the signal ratio in the repeat runs, not every such curve was filed as active; the % refers to the signal ratio)
Outline: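 Antagonist mode: compounds added to beta-lactamase reporter HEK293T ER-beta-UAS cells stimulated with E2 (1nM final), 16 hr at 37C. LiveBLAzer B/G FRET substrate, 2 hours room temperature, fluorescence read-out.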

[10] = qHTS assay to identify small molecule agonists of the androgen receptor (AR) signaling pathway in the presence of an antagonist - cell viability counter screen (AID 1259379);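 also: MDA-kb2 human breast cancer cells carrying an MMTV luciferase reporter; series mostly up to about 92 µM; nearly all actives have a fitted effect of over 25% in size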
Outline: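 In MDA-kb2 cells (human breast carcinoma, MMTV-luciferase), compounds at 15 concentrations plus 3.0uM nilutamide; 16 hr, 37C, 0% CO2; CellTiter-Fluor fluorescence read for viability.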

[11] = qHTS assay to identify small molecule agonists of the estrogen receptor beta (ER-beta) signaling pathway - cell viability counter screen (AID 1259380); also: nearly all actives have a fitted effect of over 30% in size
Outline: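 Viability of ER-beta-UAS-bla HEK293T cells was determined by CellTiter-Glo luminescence following 16 hr treatment with test compounds at 37C.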

[12] = qHTS assay to identify small molecule antagonists of the estrogen receptor beta (ER-beta) signaling pathway - cell viability counter screen (AID 1259382);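 also: HEK293T cells carrying ER-beta-UAS-bla reporter stimulated with estradiol; series mostly up to about 92 µM; nearly all actives have a fitted effect of over 55% in size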
Outline: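 Tox21 10K library tested in qHTS format on ER-beta-bla HEK293T cells stimulated with 1nM E2; 16 hr treatment at 37C. Same-well CellTiter-Glo luminescence served as the cell viability measure.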

[13] = target: Estrogen receptor (Homo sapiens) (UniProt P03372); assay: qHTS assay to identify small molecule agonists of the estrogen receptor alpha (ER-alpha) signaling pathway in the presence of an antagonist (AID 1259383; calls by dose curve; also: top concentration of the series differs between compounds; nearly all actives have a fitted effect of over 15% in size)
Estrogen receptor (Homo sapiens), sequence (P03372 whole entry, looked up): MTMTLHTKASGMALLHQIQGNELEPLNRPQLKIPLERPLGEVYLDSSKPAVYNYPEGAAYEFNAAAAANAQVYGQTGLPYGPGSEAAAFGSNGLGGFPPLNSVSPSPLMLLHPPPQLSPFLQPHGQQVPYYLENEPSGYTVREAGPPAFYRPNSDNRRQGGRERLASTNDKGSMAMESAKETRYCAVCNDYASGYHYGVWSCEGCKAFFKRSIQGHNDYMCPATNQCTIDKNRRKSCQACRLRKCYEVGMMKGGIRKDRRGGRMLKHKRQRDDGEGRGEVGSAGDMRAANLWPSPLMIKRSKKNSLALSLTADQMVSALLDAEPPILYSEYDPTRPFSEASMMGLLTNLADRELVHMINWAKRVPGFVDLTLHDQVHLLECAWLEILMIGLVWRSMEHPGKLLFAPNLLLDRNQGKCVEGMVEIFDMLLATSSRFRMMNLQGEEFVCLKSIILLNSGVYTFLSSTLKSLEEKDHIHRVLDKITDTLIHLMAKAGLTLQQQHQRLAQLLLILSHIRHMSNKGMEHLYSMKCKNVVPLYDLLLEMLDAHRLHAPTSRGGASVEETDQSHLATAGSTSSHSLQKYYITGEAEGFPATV
Outline: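 In VM7Luc4E2 cells, 4,000 per well, compounds at 15 concentrations were co-incubated 22hr at 37C with 10.0nM final ICI-182,780. Luminescence from the stably transfected 4×ERE-luciferase reporter was recorded 30min after ONE-Glo addition.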

[14] = qHTS assay to identify small molecule agonists of the estrogen receptor alpha (ER-alpha) signaling pathway in the presence of an antagonist - cell viability counter screen (AID 1259386);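 also: series mostly up to about 92 µM; cells exposed to compounds for 22 h at 37 °C before the viability read; nearly all actives have a fitted effect of over 30% in size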
Outline: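 Fluorescent CellTiter-Fluor viability signal from VM7Luc4E2 cells, with the reagent added during the final hour of a 22hr compound exposure at 37C in the presence of 10.0nM ICI-182,780.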

[15] = qHTS assay to identify small molecule phospholipidosis (PLD) inducers (AID 1259344; active = well fitted curve in the direction sought with a large enough effect; an effect the other way counts as inactive or inconclusive)
Outline: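 Phospholipidosis is scored by imaging LipidTOX-stained pits in HepG2 cells exposed to compound for 24 h at 37 C; pit counts and integrated intensities per well and per cell serve as outputs.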

[16] = qHTS assay to identify small molecule agonists or antagonists of the thyroid stimulating hormone receptor (TSHR) signaling pathway - wild type cell line counter screen (AID 1259384; calls by dose curve)
Outline: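 Counter screen in untransfected Hek293: compounds (15-point titration, triplicate) plus phosphodiesterase inhibitor Ro20-1724 added after 18 h plating; 30 min RT. Intracellular cAMP via competitive d2/cryptate immunoassay, 1 h incubation.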

[17] = target: Thyrotropin receptor (Homo sapiens) (UniProt P16473); assay: qHTS assay to identify small molecule antagonists of the thyroid stimulating hormone receptor (TSHR) signaling pathway (AID 1259385; calls by dose curve; also: nearly all actives have a fitted effect of over 20% in size)
Thyrotropin receptor (Homo sapiens), sequence (P16473 whole entry, looked up): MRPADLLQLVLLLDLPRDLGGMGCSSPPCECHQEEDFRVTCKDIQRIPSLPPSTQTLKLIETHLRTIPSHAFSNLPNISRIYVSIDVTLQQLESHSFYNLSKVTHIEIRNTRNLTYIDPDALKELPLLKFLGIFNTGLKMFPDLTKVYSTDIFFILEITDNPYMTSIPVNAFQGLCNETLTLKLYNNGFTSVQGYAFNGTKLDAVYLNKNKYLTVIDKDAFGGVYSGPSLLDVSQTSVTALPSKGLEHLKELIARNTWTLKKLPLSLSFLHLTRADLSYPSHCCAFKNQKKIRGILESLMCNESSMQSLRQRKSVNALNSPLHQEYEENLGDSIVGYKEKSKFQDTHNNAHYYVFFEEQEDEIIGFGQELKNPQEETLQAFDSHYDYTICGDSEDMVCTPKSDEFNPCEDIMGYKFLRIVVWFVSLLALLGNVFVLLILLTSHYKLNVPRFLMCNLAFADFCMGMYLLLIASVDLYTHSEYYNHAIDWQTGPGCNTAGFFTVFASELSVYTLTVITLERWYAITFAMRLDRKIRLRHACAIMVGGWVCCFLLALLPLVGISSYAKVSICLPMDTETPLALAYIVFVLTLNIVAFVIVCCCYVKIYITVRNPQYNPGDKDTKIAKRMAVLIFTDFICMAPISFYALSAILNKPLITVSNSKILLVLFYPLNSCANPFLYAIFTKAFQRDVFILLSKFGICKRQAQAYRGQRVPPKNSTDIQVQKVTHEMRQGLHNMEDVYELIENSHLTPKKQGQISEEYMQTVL
Outline: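 Antagonist mode: compound-treated TSHR-expressing HEK293 cells were stimulated with 1.5 ng/mL TSH (final) in presence of Ro20-1724 for 30 min at RT. HTRF cAMP detection after 1 h; each compound tested at 15 concentrations, triplicate.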

Measured: Potency

COCC(C)OC(C)=O (stereo not drawn)
inactive: [1] | [2] | [3] | [4] | [5] | [6] | [7] | [8] | [9] | [10] | [11] | [12] | [13] | [14]

CN(C)CCN(Cc1ccccc1)c1ccccn1
inactive: [1] | [15] | [2] | [3] | [4] | [5] | [7] | [8] | [9] | [10] | [12] | [13] | [16] | [17] | [14]

O=C(O)c1ccccc1Cl
inactive: [1] | [2] | [3] | [4] | [5] | [6] | [7] | [8] | [9] | [10] | [11] | [12] | [16] | [17] | [14]

Nc1ccc(S(=O)(=O)Nc2ccccc2)cc1
inactive: [1] | [15] | [2] | [3] | [4] | [5] | [6] | [10] | [11] | [12] | [16] | [17] | [14]

C1CCCNCCC1
inactive: [1] | [2] | [3] | [4] | [5] | [6] | [7] | [8] | [9] | [10] | [11] | [12] | [16] | [17] | [14]

CCC(C)(C)CC
inactive: [1] | [2] | [4] | [5] | [6] | [7] | [8] | [9] | [10] | [11] | [12] | [14]

COc1ccc(C)cc1[N+](=O)[O-]
inactive: [1] | [2] | [4] | [5] | [6] | [7] | [8] | [9] | [10] | [11] | [12] | [16] | [14]

CCC(C)O (stereo not drawn)
inactive: [1] | [2] | [3] | [4] | [5] | [6] | [7] | [10] | [11] | [12] | [16] | [17] | [14]

CCCCC(CC)COC(=O)COc1ccc(Cl)cc1Cl (stereo not drawn)
inactive: [1] | [2] | [3] | [4] | [5] | [7] | [8] | [9] | [10] | [12] | [13] | [16] | [14]
